Source: PubChem
Most compounds without a hit are left out; they make up all but 3.5% or so of the library.
KCNK3 inh: human KCNK3 channel inhibition, primary screen; O14649; CHO-KCNK3 thallium flux, FluxOR fluorescence; active compounds read low; B-score at 10 µM; actives 0.84% (n = 340,000);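 active = B-score under library mean minus 4 SD, starting fluorescence ratio at most library mean plus 5 SD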;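 also: more negative B-score means stronger inhibition of thallium flux through KCNK3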
Kir21 inh: blocks the mouse Kir2.1 inward-rectifier potassium channel. P35561. HEK293-Kir2.1, FluxOR thallium flux fluorescence; active compounds read low. B-score at 10 µM. actives 0.85% (n = 310,000). AID 1672;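 active = fluorescence ratio B-score at or below minus 3 SD of library scores, with starting-brightness B-score within 2 SD, cut at about -4.2 in these data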;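 also: channel flux triggered by added potassium and thallium sulfate stimulus; B-score of peak minus minimum fluorescence over baseline after thallium stimulus; more negative B-score means stronger Kir2.1 block with less thallium influx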
TMEM16A inh: blocks the mouse calcium-activated chloride channel TMEM16A; normalized B-score (activity score, 25-100; higher = stronger inhibition) at 10 µM; actives 1.2% (n = 310,000); HEK293 TMEM16A/YFP iodide influx fluorescence, ionomycin;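 active = ratio plate-corrected score three or more library SD toward inhibition, starting fluorescence score within five deviations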;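 also: score derived from kinetic fluorescence span divided by baseline fluorescence per well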
Target sequence (Q8BHY3 whole entry, looked up): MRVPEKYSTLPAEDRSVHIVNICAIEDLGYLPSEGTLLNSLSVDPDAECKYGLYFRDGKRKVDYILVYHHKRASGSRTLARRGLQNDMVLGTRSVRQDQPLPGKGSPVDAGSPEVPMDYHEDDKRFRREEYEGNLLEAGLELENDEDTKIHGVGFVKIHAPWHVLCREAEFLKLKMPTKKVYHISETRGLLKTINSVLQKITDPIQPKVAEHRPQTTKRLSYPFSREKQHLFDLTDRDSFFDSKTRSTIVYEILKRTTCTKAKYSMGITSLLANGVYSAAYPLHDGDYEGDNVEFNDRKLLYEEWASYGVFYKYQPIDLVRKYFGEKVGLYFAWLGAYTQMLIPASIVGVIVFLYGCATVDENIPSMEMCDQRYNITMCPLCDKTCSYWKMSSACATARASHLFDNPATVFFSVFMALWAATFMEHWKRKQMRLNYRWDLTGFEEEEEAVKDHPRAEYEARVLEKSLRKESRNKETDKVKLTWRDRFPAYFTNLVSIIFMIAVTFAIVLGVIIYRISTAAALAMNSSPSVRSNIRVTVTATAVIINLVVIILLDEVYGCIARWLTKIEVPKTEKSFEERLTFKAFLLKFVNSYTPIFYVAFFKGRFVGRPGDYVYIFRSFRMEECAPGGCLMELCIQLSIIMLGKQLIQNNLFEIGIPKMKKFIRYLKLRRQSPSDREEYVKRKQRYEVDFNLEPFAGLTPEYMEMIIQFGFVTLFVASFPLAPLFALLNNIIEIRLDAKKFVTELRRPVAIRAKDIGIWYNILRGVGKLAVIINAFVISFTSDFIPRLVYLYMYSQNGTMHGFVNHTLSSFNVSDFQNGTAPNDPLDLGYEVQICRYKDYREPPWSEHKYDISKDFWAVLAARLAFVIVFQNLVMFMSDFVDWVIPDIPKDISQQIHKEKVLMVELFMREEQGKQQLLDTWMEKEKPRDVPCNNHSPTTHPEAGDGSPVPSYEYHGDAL
KCNK9 block: inhibitors of human KCNK9 two-pore domain potassium channel. Q9NPC2. HEK293 KCNK9, FluxOR thallium flux fluorescence; active compounds read low. B-score at 10 µM. actives 1.2% (n = 310,000);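 active = ratio B-score over 3 SD below the library mean, with starting fluorescence within 5 SD of its mean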;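 also: negative B-score means less thallium flux so channel inhibition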
ANO1 activ: mouse TMEM16A channel activation, primary screen; Q8BHY3; HEK293 TMEM16A/YFP-H148Q/I152L, iodide quench fluorescence; active compounds read low; B-score at 10 µM; actives 0.3% (n = 340,000); AID 623877;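 active = fluorescence-ratio B-score plate-corrected deviation score at least 3 library SD below zero, with starting fluorescence score within 5 deviations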;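 also: channel opened by trigger with iodide after compound preincubation; score built on the fluorescence ratio of max minus min over baseline; more negative score means more quench and so TMEM16A activation or potentiation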
Active calls of the source: *; i = inactive; . = no result given.

SMILES | KCNK3 inh | Kir21 inh | TMEM16A inh | KCNK9 block | ANO1 activ
CCc1cc(=O)oc2cc(OC(=O)c3ccco3)ccc12 | i | 0 | i | i | i
Cc1c(Cc2ccccc2)c(=O)oc2cc(OCC(=O)NC(Cc3ccc(Cl)cc3)C(=O)O)ccc12 (configuration not stated) | i | 0.09 | i | -7.31* | i
CC1(C)Oc2c(ccc(O)c2CN2CCOCC2)C2=C1CCCC2 | i | . | . | . | i
CCOc1ccc(/C=N/NC(=O)c2nnn(-c3nonc3N)c2CN(C)C2CCCCC2)cc1 | i | -0.69 | i | i | i
c1ccc(CCc2cccnc2)cc1 | i | . | . | . | i
O=C(CCNC(=O)c1ccccc1Cl)NCCCSc1ccccc1 | i | . | . | . | i
Cc1ccc(NC(=O)CN(C)C(=O)c2cccc(S(=O)(=O)NCc3ccco3)c2)cc1 | i | . | . | . | i
COc1ccc(CCNC(=O)CCN2C(=O)COc3ccc(C)cc32)cc1OC | i | -0.02 | i | i | i
FC(F)C(F)(F)C(F)(F)C(F)(F)c1cc(-c2ccccc2)n[nH]1 | i | 1.48 | 100* | -7.78* | i
CC1CCN(C(C(=O)Nc2ccc(C(C)C)cc2)c2ccc3c(c2)OCO3)CC1 (configuration not stated) | i | 0.12 | i | -8.09* | i
O=C(Cn1ccc(NC(=O)OCc2ccccc2)nc1=O)NCc1ccc2c(c1)OCO2 | i | . | . | . | i
Cc1c(C)n(CC(O)CN2CCOCC2)c2ccccc12 (configuration not stated) | i | 1.54 | i | i | i
COc1ccc(NC(=O)CN2C(=O)NC3(CCCc4ccccc43)C2=O)c(OC)c1 (configuration not stated) | i | . | . | . | i
CCOC(=O)CN1CC23C=CC(O2)C(C(=O)NCCc2ccccc2)C3C1=O (configuration not stated) | i | 0.53 | i | i | -10.6*
CN1CCN(C(=S)NC(=O)c2ccccc2Cl)CC1 | i | 0.95 | i | i | i
CC(=O)Nc1cc2c(cc1Br)OCCO2 | i | -0.33 | i | i | i
Cc1c(Cl)c([N+](=O)[O-])nn1CCCC(=O)Nc1cc(Oc2ccccc2)cc([N+](=O)[O-])c1 | i | -0.05 | i | i | i
CCCOc1ccc2ccccc2c1/C=C1\SC(=O)NC1=O | i | 4.42 | 100* | i | i
CCN1C(=NCCc2cccs2)N[C@@H](c2cccs2)C(C(=O)OC)=C1C | i | -6.03* | i | i | i
Cc1ccc(S(=O)(=O)Nc2ccc3c(c2)C(=O)N([C@H](C)CO)C[C@H](C)[C@@H](CN(C)Cc2ccccc2)O3)cc1 | -10.5* | . | . | . | i
CC(C)Cc1nc2ccccc2n1CCc1ccccc1 | i | -6.55* | i | i | i
CCN(CC)C(=O)CSc1nc(N)c(C#N)c(-c2cccs2)c1C#N | i | 0.65 | i | i | i
O=C(Nc1ccccn1)c1cc(-c2cccnc2)nc2ccc(Br)cc12 | i | -0.4 | i | -6.93* | i
O=S(=O)(NCc1csc(-c2cccs2)n1)c1cccc(C(F)(F)F)c1 | i | -11.4* | i | i | i
O=C1C2C(c3cccc(/C=C/c4ccccc4)c3)CC=CC2C(c2ccc(C(F)(F)F)cc2)N1Cc1ccccc1 (configuration not stated) | i | 1.55 | i | i | i
SMILES | KCNK3 inh | Kir21 inh | TMEM16A inh | KCNK9 block | ANO1 activ
Cc1cccc(CSC(=N)N)c1 | i | -1.08 | i | i | i
CNCC[C@H](Oc1cccc2ccccc12)c1cccs1 | i | -9.06* | i | i | i
Cc1ccc2c(C)c(C(=O)Nc3c(C)n(C)n(-c4ccccc4)c3=O)oc2c1 | i | 1.48 | i | i | -18.9*
O=C1CC2C(CC(OC(=O)c3ccc(-c4ccccc4)cc3)C2CO)O1 (configuration not stated) | i | -0.12 | i | i | i
CCN(CC(=O)Nc1c(F)cccc1F)C(=O)/C=C/c1ccc(S(=O)(=O)N2CCCCCC2)cc1 | i | 0.34 | 25* | i | i
O=C(NCC1CCCO1)C1CCCN(Cc2cnn(-c3ccccc3)c2-n2cccc2)C1 (configuration not stated) | i | -4.34 | i | i | -24.5*
C/C(=N\Nc1ccc(C(=O)O)cc1)c1ccc(S(=O)(=O)NCc2ccco2)cc1 | i | 0.13 | i | i | i
CC(C)CC(=O)n1sc(NC(=O)c2ccccc2)nc1=O | i | 0.87 | i | i | i
O=C(NCCc1ccc2c(c1)OCCO2)c1ccc(F)cc1 | i | 1.77 | i | i | i
O=[N+]([O-])c1cc([N+](=O)[O-])c2nonc2c1Nc1ccccc1O | i | 0.56 | 100* | i | i
O=S(=O)(NCc1csc(-c2cccnc2)n1)c1ccc(Br)cc1 | i | -7.73* | i | i | i
O=C(O)CC(C(=O)O)N1C(=O)/C(=C/c2ccc(-c3nc4ccccc4s3)o2)SC1=S (configuration not stated) | i | -2.78 | i | i | -7.75*
Cc1ccc(Cl)cc1N1CCN(S(=O)(=O)N2CCCCC2)CC1 | i | -1.82 | i | i | -9.75*
CCc1ccccc1NC(=O)c1ccccc1Sc1ccc([N+](=O)[O-])cc1Cl | i | 0.82 | i | -7.16* | i
CC(Nc1nc(-c2ccc(F)cc2)cs1)c1nc2cc(C(F)(F)F)ccc2n1CCOCCO (configuration not stated) | i | 1.68 | i | i | i
COc1ccc(C)cc1NC(=O)C(OC(=O)CNC(=O)c1ccc(Oc2ccccc2)cc1)c1ccccc1 (configuration not stated) | i | 1.39 | i | -7.94* | i
COc1ccc(CC(=O)N/N=C/c2cccn2-c2ccc([N+](=O)[O-])cc2)cc1OC | i | -2.18 | i | i | -11.6*
O=C(O)c1ccc(-c2nc(-c3ccc(Cl)cc3)cs2)cc1 | i | 1.09 | . | i | i
Cc1cccc(-c2cc3nc4c(c(NCc5ccco5)n3n2)CCCC4)c1 | i | 0.57 | i | -7.22* | i
O=C(NCC1CCCO1)C1CCN(C2CCN(CCCC3CCCC3)CC2)CC1 (configuration not stated) | i | 0.08 | i | i | i
CS(=O)(=O)Nc1ccccc1C(=O)Nc1cccc(Cl)c1 | i | 1.77 | 25* | i | i
Fc1ccc(CNc2ccc(N3CCN(Cc4ccccc4)CC3)cc2)cc1 | i | -7.12* | i | i | i
O=C1C=CC(=O)c2c(O)c(N3CCN(CCO)CC3)c(Cl)c(O)c21 | -10.8* | . | . | . | i
CC(=O)N1CCN(c2nc3ccc([N+](=O)[O-])cc3s2)CC1 | i | -0.34 | i | i | i
